# Compound activity deposited in PubChem BioAssay by National Center for Advancing Translational Sciences (NCATS).
# Compounds with a hit are over-represented: about 6.6% of the library has one in this group of screens.
# HT1080NT lethal: qHTS for induction of synthetic lethality in tumor cells producing 2HG: qHTS for the HT-1080-NT fibrosarcoma cell line. Potency, µM (top dose mostly 46.1 µM), usual class: cytotoxic. HT-1080-NT fibrosarcoma viability, CellTiter-Glo ATP luminescence, 48 h. hit rate 1.6% among 360,000;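 also: NT is the 2HG producing partner of a matched IDH1 knockdown line; nearly all actives have a fitted effect of over 55% in size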
#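 A 48-hour cytotoxicity screen used HT-1080-NT cells plated 2 hours before compound delivery. ATP-based CellTiter-Glo luminescence measured viability, normalized to DMSO and no-cell controls.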
# KB-3-1 tox: qHTS assay for MDR1-selective chemotherapeutics: Primary screen using the parental adenocarcinoma cell KB-3-1; KB-3-1 viability, CellTiter-Glo ATP luminescence, 72 h; Potency, µM (titrated, usually from 46.1 µM), most hits filed as cytotoxic; hit rate 1.4% among 400,000; also: nearly all actives have a fitted effect of over 60% in size
#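 KB-3-1 parental drug-naive adenocarcinoma cells in DMEM/10% FBS, incubated 72 h at 37 C with pin-transferred compounds across a concentration series. Viability by CellTiter-Glo luminescence; concentration-response curves fitted after normalization.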
# HepG2 tox: qHTS for Inhibitors of TGF-b: Cytotox Counterscreen. HepG2 CAGA-GFP viability, ATP luminescence, 18 h. Potency, µM (series often up to 46.1 µM), most hits filed as cytotoxic. hit rate 0.76% among 410,000. AID 588856, 2011
#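 CellTiter-Glo luminescence gave cytotoxicity after 18 hours at 37 degrees C. The cells were HepG2 CAGA-GFP in 1% FBS DMEM, stimulated with 500 pg/mL TGF-beta after compound addition. %Activity was normalised to no-cell wells (complete cell-killing) and DMSO (no toxicity), and curves were fitted and classified.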
# KB-V1 MDR tox: qHTS assay for MDR1-selective chemotherapeutics: Primary screen using the drug-selected MDR subline cells KB-V1. Potency, µM (top dose mostly 46.1 µM), usual class: cytotoxic. hit rate 3.4% among 400,000. AID 1347076, 2019. KB-V1 MDR cells viability, CellTiter-Glo, 72 h; also: nearly all actives have a fitted effect of over 60% in size
#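 Luminescent ATP read-out (CellTiter-Glo, 10 min) measures survival of drug-selected KB-V1 MDR cells after 72 h, 37 degrees C compound exposure. Medium: phenol-red-free DMEM, 10% FBS. Values from fitted concentration-response curves.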
# HT1080 IDH1KD tx: qHTS for induction of synthetic lethality in tumor cells producing 2HG: qHTS for the HT-1080-IDH1KD cell line | Potency, µM (doses to about 46.1 µM), most hits filed as cytotoxic | AID 686971, 2013 | HT-1080 IDH1 knockdown viability, ATP luminescence, 48 h | hit rate 2% among 360,000
#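 HT-1080-IDH1KD cells (IDH1 knocked down), 750/well in RPMI with 5% FBS, treated with compound 48 h at 37 degrees C. Viability by CellTiter-Glo luminescence, normalised to DMSO and no-cell wells; concentration-response curves classed.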
# TGFb inhibitor: qHTS for Inhibitors of TGF-b; AID 588855, 2011; Potency, µM (top dose mostly 46.1 µM), usual class: inhibitors; hit rate 1.2% among 410,000; HepG2 CAGA-GFP TGF-b/SMAD3 reporter, GFP fluorescence, 18 h; TGF-beta stimulated, 500 pg/mL final; also: nearly all actives have a fitted effect of over 65% in size
#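 TGF-beta reporter screen: HEPG2 CAGA-GFP, 1% FBS, 500 pg/mL TGF-beta final, 18 h; per-cell GFP summed per well; curves fitted and categorized by class.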
# Numbers stand for hits; – = inactive; ? = inconclusive; · = not tested or not shown. Calls follow the shape of the dose curve; as a rule, active = well fitted curve in the direction sought with a large enough effect; inconclusive = small, poorly fitted or top-dose-only effect, or another doubt; inactive = no such curve, though single readings can be large; an effect the other way counts as inactive or inconclusive.
SMILES,HT1080NT lethal,KB-3-1 tox,HepG2 tox,KB-V1 MDR tox,HT1080 IDH1KD tx,TGFb inhibitor
C=CCn1c(N)c(C(=O)OC(C)CC)c2nc3ccccc3nc21 (stereo not drawn),–,–,–,8.2µM,–,–
CC1(C)CC(=O)C=C(c2ccc(-c3ccc(OC(F)(F)F)cc3)cc2)C1=O,?,?,–,?,21µM,–
Cc1ccc(/C=C/C(=O)N2CCN(Cc3ccccc3)CC2)o1,–,–,–,13µM,–,–
COc1ccc(OCC(=O)N(Cc2cccc(OC)c2)C2CCS(=O)(=O)C2)cc1 (stereo not drawn),·,–,–,–,·,–
O=S(=O)(c1ccc(Cl)nc1)N(Cc1ccccc1)Cc1ccccc1,–,–,–,18µM,–,–
O=C(N/N=C/c1ccc(F)cc1)c1sccc1OCc1ccc(F)cc1,13µM,?,–,7.31µM,16.4µM,–
COc1ccc2nc(NC(=O)CSc3nccc(C)n3)sc2c1,–,–,–,23.1µM,–,–
COC(=O)c1c(C)n(-c2ccccc2)c2ccc(O)cc12,11.2µM,?,–,20.6µM,?,–
CC[C@]12c3[nH]c4ccc(Cl)cc4c3CCN1C(=O)[C@@H](CC(=O)NCc1ccc(OC)c(OC)c1)C[C@@H]2C(=O)N1CCN(C(=O)C2CC2)CC1,–,–,–,–,–,–
Cc1ccc(S(=O)(=O)NNC(=O)c2c(O)c3ccccc3[nH]c2=O)cc1,–,–,–,2.6µM,–,–
CN(C)CCCN(C(=O)c1ccc2c(c1)CCCC2)c1nc2cc3c(cc2s1)OCO3,18µM,?,–,–,?,?
COc1ccc(N2CCN(C(=O)COC(=O)[C@@H](NC(=O)OCc3ccccc3)C(C)C)CC2)cc1,–,–,–,6.51µM,–,–
C=C(C)C1CC=C(C)/C(=N\NC(=S)Nc2ccc(C)cc2)C1 (stereo not drawn),–,?,–,16µM,–,–
Cc1ccccc1Nc1nnc(SCC(=O)c2c(N)n(C3CC3)c(=O)[nH]c2=O)s1,–,–,–,–,–,?
Cc1ccc(NC(=O)CN(C)S(=O)(=O)c2ccc3c(c2)CCC(=O)N3)c(C)c1,·,?,–,–,·,–
CN1CCN(C(=O)C2=C[C@@H](c3ccc(C(F)(F)F)cc3)C[C@@H](OCc3ccc(CO)cc3)O2)CC1,–,–,–,?,–,–
CCCCc1ccc(NC(=O)COc2cccc3c(=O)n(C)ccc23)cc1,·,?,–,–,·,8.91µM
CC(C)c1ccc(S(=O)(=O)NCc2nc3cccnc3n2Cc2ccc(F)cc2)cc1,·,·,–,·,·,?
CS(=O)(=O)c1ccc2nc(NC(=O)c3ccccc3Cl)sc2c1,–,–,–,–,–,–
COC(=O)CCCn1cc(CN2CC(N3CCCC3)CS2(=O)=O)nn1 (stereo not drawn),–,–,·,–,–,·
O=C(COc1ccc(S(=O)(=O)N2CCCC2)cc1)Nc1ccc(F)cc1,–,–,–,–,–,–
Cc1ccc2oc(C(=O)Nc3ccc(S(=O)(=O)N4CCCCC4C)cc3)cc(=O)c2c1 (stereo not drawn),·,–,–,–,·,–
CC1(C(=O)Nc2ccccc2)CCN1C(=O)Cc1ccc(-c2ccccc2)cc1 (stereo not drawn),?,–,–,–,?,–
Cc1ccc(C)c(CN2CCC(CNC(=O)c3cc4ccc5cccnc5c4[nH]3)CC2)c1,·,–,–,?,·,?
O=C(Nc1ccc2c(c1)OCCO2)Nc1nnc(-c2ccncc2)s1,·,–,·,–,·,·
Cc1ccc(NC(=O)N2CCN(Cc3ccc4c(c3)OCO4)CC2)cc1,–,–,–,21µM,–,?
O=C(CN1CCN(c2ccccc2)CC1)Nc1ccc(Oc2ccccc2)cc1,–,–,–,23µM,–,?
O=C(Nc1nccs1)c1cccc(N2C(=O)c3cccc4c([N+](=O)[O-])ccc(c34)C2=O)c1,21µM,?,–,?,16µM,–
